# Experimental data as given in paper PMC8384837, “Expanding the binding specificity for RNA recognition by a PUF domain”.
# Changes are numbered by the printed parent chain.
# Experiments:
# Assay in all cases: yeast three-hybrid, YBZ-1, SC-Leu-His + 0.5 mM 3-AT, 4 days
# Details in all cases: tags: N-Gal4 AD-HA kept; label: inside an RPR1-promoter hybrid RNA with tandem MS2 sites; ssRNA
# [1] = target: T1, PUM1 PUF domain R6-CHC (Homo sapiens, UniProt Q14671 828-1176, N1043C;Y1044H;Q1047C)
# T1 sequence: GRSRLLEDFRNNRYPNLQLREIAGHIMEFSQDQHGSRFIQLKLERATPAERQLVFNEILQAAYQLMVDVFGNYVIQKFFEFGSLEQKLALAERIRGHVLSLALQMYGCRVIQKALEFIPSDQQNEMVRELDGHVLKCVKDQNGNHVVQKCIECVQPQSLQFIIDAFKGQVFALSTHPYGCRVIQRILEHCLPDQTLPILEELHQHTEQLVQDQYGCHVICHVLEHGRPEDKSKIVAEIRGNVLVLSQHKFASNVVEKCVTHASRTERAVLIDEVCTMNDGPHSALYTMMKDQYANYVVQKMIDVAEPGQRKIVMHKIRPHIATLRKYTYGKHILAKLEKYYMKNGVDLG
# Outline: (§1)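 The interaction score is the log change in how often each variant appears, from input to selection. Frequencies came from PCR-amplified, Illumina-sequenced repeat regions of Pumilio-1 PUF domain libraries grown in strain YBZ-1 (LexA–MS2 coat fusion, HIS3 reporter) alongside matching RNA elements. Input plates were SC-Leu and selection plates were SC-Leu-His + 0.5 mM 3-AT, each for four days, and the log2 calculation used a pseudocount of 1 where a variant was absent.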
# [2] = target: PUM1 PUF domain R8-KWA (Homo sapiens, UniProt Q14671 828-1176, N1122K;Y1123W;Q1126A)
# Outline: as §1
# [3] = target: PUM1 PUF domain R7-RRI (Homo sapiens, UniProt Q14671 828-1176, S1079R;N1080R;E1083I)
# Outline: as §1
# [4] = target: T2, PUM1 PUF domain R6-CYI (Homo sapiens, UniProt Q14671 828-1176, N1043C;Q1047I)
# T2 sequence: T1 sequence with H217Y, C220I
# Outline: as §1
# [5] = target: PUM1 PUF domain R5-QLR (Homo sapiens, UniProt Q14671 828-1176, C1007Q;R1008L;Q1011R)
# Outline: as §1
# [6] = target: PUM1 PUF domain R3-DAK (Homo sapiens, UniProt Q14671 828-1176, C935D;R936A;Q939K)
# Outline: as §1
# [7] = target: PUM1 PUF domain R2-AFW (Homo sapiens, UniProt Q14671 828-1176, N899A;Y900F;Q903W)
# Outline: as §1
# [8] = target: PUM1 PUF domain R1-KGR (Homo sapiens, UniProt Q14671 828-1176, S863K;R864G;Q867R)
# PUM1 PUF domain R1-KGR, sequence (Q14671 828-1176 S863K/R864G/Q867R): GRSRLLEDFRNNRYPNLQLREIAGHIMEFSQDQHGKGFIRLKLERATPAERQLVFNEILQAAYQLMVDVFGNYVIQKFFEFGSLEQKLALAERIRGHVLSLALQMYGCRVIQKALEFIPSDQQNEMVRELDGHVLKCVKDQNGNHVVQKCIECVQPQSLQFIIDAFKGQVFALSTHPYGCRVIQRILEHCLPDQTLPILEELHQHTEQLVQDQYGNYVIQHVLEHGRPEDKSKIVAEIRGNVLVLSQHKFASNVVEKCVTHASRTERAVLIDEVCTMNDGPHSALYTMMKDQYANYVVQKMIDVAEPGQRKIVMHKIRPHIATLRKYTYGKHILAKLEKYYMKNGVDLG
# Outline: as §1
# [9] = target: PUM1 PUF domain R5-DFV (Homo sapiens, UniProt Q14671 828-1176, C1007D;R1008F;Q1011V)
# PUM1 PUF domain R5-DFV, sequence (Q14671 828-1176 C1007D/R1008F/Q1011V): as the sequence (Q14671 828-1176 S863K/R864G/Q867R) above, with K36S, G37R, R40Q, C180D, R181F, Q184V counted along it
# Outline: as §1
sequence,measurement,setting,value
GGCUAGAACUAGUGGAUCCCCCGGCGCCCGGCGGCUCGAGCCCGGGUAAGUGUAAAUAGUCUGCAUGCCGCCGGGCGCCAUGCCUGCAGGUCGACUCUAGAAAACAUG,binding signal,[1],3.57 log2 enrichment (interaction score)
same,binding signal,[2],2.67 log2 enrichment (interaction score)
GGCUAGAACUAGUGGAUCCCCCGGCGCCCGGCGGCUCGAGCCCGGGUAAGUCUAAAUAGUCUGCAUGCCGCCGGGCGCCAUGCCUGCAGGUCGACUCUAGAAAACAUG,binding signal,[3],5.69 log2 enrichment (interaction score)
GGCUAGAACUAGUGGAUCCCCCGGCGCCCGGCGGCUCGAGCCCGGGUAAGUGAAAAUAGUCUGCAUGCCGCCGGGCGCCAUGCCUGCAGGUCGACUCUAGAAAACAUG,binding signal,[4],5.81 log2 enrichment (interaction score)
GGCUAGAACUAGUGGAUCCCCCGGCGCCCGGCGGCUCGAGCCCGGGUAAGUGUUAAUAGUCUGCAUGCCGCCGGGCGCCAUGCCUGCAGGUCGACUCUAGAAAACAUG,binding signal,[5],0.88 log2 enrichment (interaction score)
GGCUAGAACUAGUGGAUCCCCCGGCGCCCGGCGGCUCGAGCCCGGGUAAGUGUCAAUAGUCUGCAUGCCGCCGGGCGCCAUGCCUGCAGGUCGACUCUAGAAAACAUG,binding signal,[5],6.43 log2 enrichment (interaction score)
GGCUAGAACUAGUGGAUCCCCCGGCGCCCGGCGGCUCGAGCCCGGGUAAGUGUAAUUAGUCUGCAUGCCGCCGGGCGCCAUGCCUGCAGGUCGACUCUAGAAAACAUG,binding signal,[6],3.6 log2 enrichment (interaction score)
GGCUAGAACUAGUGGAUCCCCCGGCGCCCGGCGGCUCGAGCCCGGGUAAGUGUAAAGAGUCUGCAUGCCGCCGGGCGCCAUGCCUGCAGGUCGACUCUAGAAAACAUG,binding signal,[7],1.14 log2 enrichment (interaction score)
GGCUAGAACUAGUGGAUCCCCCGGCGCCCGGCGGCUCGAGCCCGGGUAAGUGUAAAAAGUCUGCAUGCCGCCGGGCGCCAUGCCUGCAGGUCGACUCUAGAAAACAUG,binding signal,[7],4.3 log2 enrichment (interaction score)
GGCUAGAACUAGUGGAUCCCCCGGCGCCCGGCGGCUCGAGCCCGGGUAAGUGUAAAUUGUCUGCAUGCCGCCGGGCGCCAUGCCUGCAGGUCGACUCUAGAAAACAUG,binding signal,[8],4.34 log2 enrichment (interaction score)
GGCUAGAACUAGUGGAUCCCCCGGCGCCCGGCGGCUCGAGCCCGGGUAAGUGUAAAUCGUCUGCAUGCCGCCGGGCGCCAUGCCUGCAGGUCGACUCUAGAAAACAUG,binding signal,[8],3.57 log2 enrichment (interaction score)
GGCUAGAACUAGUGGAUCCCCCGGCGCCCGGCGGCUCGAGCCCGGGUAAGUGUGAAUAGUCUGCAUGCCGCCGGGCGCCAUGCCUGCAGGUCGACUCUAGAAAACAUG,binding signal,[9],3.55 log2 enrichment (interaction score)
GGCUAGAACUAGUGGAUCCCCCGGCGCCCGGCGGCUCGAGCCCGGGUAAGCGUAAAUAGUCUGCAUGCCGCCGGGCGCCAUGCCUGCAGGUCGACUCUAGAAAACAUG,binding signal,[2],3.8 log2 enrichment (interaction score)
